Measured values from PubChem BioAssay.
Activity calls are given as the source filed them.

Tests used:
[1] = tested on: PRMT1 (protein arginine N-methyltransferase 1); test: small molecules binding arginine methyltransferase PRMT1 – biochemical, small-molecule microarray, 635 nm fluorescence, primary screen (AID 1088); settings: higher = more signal;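 also: binding of Prmt1 protein to compounds spotted on small-molecule microarray slides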
[2] = growth effects on S. cerevisiae YJM789 – YJM789 clinical isolate, OD600, 24 h, basal, primary screen (AID 1089); settings: higher = more signal, called active from +8 up or from −8 down;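 also: growth of clinical yeast isolate S. cerevisiae YJM 789 seeded 1000 cells per well; test concentration not given here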
[3] = S. pombe growth modifiers, basal conditions – strain 972, OD600, 24 h, no modulator, primary screen (AID 1090);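 also: basal condition with compound alone and no growth modifier present; test concentration not given here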; settings: S. pombe 972 growth, higher = more signal, called active from +8 up or from −8 down
[4] = budding yeast growth modifiers under rapamycin – strain BY4716, OD600, 96 h, primary screen (AID 1091); also: test concentration not given here; settings: S. cerevisiae BY4716 + rapamycin, higher = more signal, called active from +8 up or from −8 down
[5] = biological target: Torsin-1A-interacting protein 2 (Homo sapiens) (UniProt Q8NFQ8); test: small molecules binding lysate-expressed LULL1 – cell lysate, human LULL1 lysate, 635/667 nm fluorescence, primary screen (AID 1092); settings: small-molecule microarray, hLULL1 lysate binding, 635 nm fluorescence; higher = more signal;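 also: probe is lysate of COS7 cells overexpressing human LULL1; score merges per-feature 667 nm fluorescence with signal-to-noise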
[6] = optical density change of DRC41 E. coli – strain DRC41, OD650, 24 h, E. coli filamentation project, primary screen (AID 1093);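 also: MC1000 strain lacking acrAB efflux and sulA so SOS filamentation is blocked; test concentration not given here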; settings: E. coli DRC41 growth, higher = more signal, called active from +8 up or from −8 down
[7] = probe aLefty2 binding to arrayed compounds – biochemical, biotinylated probe, 635/667 nm fluorescence, primary screen (AID 1094); settings: small-molecule microarray, higher = more signal;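 also: score merges spot fluorescence near 667 nm with spot signal-to-noise ratio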
[8] = tested on: Noggin (protein binding on small-molecule microarray); test: small molecules binding Noggin protein – biochemical, 635/667 nm fluorescence, primary screen (AID 1095); settings: 635 nm fluorescence, higher = more signal;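 also: score merges 667 nm feature fluorescence with signal to noise over triplicate slides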
[9] = biological target: Neurogenic locus notch homolog protein 3 (Homo sapiens) (UniProt Q9UM47); test: small molecules binding NOTCH3 protein – biochemical, 635/667 nm fluorescence, primary screen (AID 1096); settings: small-molecule microarray, 635 nm fluorescence, higher = more signal
[10] = probe aEGFR binding to arrayed compounds – biochemical, biotinylated probe, 635/667 nm fluorescence, primary screen (AID 1097); settings: small-molecule microarray, higher = more signal;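 also: probe is a biotinylated anti-EGFR antibody binding compounds printed on slides; score combines fluorescence near 667 nm and signal to noise of each spot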

Sequence of Torsin-1A-interacting protein 2 (Homo sapiens) (Q8NFQ8 whole entry, looked up): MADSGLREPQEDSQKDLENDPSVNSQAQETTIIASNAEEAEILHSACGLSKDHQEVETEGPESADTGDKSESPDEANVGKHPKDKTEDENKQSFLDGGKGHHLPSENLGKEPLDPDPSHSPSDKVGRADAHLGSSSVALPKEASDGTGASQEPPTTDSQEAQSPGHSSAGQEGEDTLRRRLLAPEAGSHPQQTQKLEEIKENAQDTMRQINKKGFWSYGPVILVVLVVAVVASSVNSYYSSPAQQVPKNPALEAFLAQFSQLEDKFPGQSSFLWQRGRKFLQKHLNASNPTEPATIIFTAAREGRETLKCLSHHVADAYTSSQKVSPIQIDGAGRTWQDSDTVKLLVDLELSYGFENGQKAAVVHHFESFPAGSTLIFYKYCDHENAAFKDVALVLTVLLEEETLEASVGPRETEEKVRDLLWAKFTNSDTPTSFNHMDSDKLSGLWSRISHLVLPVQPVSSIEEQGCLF
Sequence of Neurogenic locus notch homolog protein 3 (Homo sapiens) (Q9UM47 whole entry, looked up): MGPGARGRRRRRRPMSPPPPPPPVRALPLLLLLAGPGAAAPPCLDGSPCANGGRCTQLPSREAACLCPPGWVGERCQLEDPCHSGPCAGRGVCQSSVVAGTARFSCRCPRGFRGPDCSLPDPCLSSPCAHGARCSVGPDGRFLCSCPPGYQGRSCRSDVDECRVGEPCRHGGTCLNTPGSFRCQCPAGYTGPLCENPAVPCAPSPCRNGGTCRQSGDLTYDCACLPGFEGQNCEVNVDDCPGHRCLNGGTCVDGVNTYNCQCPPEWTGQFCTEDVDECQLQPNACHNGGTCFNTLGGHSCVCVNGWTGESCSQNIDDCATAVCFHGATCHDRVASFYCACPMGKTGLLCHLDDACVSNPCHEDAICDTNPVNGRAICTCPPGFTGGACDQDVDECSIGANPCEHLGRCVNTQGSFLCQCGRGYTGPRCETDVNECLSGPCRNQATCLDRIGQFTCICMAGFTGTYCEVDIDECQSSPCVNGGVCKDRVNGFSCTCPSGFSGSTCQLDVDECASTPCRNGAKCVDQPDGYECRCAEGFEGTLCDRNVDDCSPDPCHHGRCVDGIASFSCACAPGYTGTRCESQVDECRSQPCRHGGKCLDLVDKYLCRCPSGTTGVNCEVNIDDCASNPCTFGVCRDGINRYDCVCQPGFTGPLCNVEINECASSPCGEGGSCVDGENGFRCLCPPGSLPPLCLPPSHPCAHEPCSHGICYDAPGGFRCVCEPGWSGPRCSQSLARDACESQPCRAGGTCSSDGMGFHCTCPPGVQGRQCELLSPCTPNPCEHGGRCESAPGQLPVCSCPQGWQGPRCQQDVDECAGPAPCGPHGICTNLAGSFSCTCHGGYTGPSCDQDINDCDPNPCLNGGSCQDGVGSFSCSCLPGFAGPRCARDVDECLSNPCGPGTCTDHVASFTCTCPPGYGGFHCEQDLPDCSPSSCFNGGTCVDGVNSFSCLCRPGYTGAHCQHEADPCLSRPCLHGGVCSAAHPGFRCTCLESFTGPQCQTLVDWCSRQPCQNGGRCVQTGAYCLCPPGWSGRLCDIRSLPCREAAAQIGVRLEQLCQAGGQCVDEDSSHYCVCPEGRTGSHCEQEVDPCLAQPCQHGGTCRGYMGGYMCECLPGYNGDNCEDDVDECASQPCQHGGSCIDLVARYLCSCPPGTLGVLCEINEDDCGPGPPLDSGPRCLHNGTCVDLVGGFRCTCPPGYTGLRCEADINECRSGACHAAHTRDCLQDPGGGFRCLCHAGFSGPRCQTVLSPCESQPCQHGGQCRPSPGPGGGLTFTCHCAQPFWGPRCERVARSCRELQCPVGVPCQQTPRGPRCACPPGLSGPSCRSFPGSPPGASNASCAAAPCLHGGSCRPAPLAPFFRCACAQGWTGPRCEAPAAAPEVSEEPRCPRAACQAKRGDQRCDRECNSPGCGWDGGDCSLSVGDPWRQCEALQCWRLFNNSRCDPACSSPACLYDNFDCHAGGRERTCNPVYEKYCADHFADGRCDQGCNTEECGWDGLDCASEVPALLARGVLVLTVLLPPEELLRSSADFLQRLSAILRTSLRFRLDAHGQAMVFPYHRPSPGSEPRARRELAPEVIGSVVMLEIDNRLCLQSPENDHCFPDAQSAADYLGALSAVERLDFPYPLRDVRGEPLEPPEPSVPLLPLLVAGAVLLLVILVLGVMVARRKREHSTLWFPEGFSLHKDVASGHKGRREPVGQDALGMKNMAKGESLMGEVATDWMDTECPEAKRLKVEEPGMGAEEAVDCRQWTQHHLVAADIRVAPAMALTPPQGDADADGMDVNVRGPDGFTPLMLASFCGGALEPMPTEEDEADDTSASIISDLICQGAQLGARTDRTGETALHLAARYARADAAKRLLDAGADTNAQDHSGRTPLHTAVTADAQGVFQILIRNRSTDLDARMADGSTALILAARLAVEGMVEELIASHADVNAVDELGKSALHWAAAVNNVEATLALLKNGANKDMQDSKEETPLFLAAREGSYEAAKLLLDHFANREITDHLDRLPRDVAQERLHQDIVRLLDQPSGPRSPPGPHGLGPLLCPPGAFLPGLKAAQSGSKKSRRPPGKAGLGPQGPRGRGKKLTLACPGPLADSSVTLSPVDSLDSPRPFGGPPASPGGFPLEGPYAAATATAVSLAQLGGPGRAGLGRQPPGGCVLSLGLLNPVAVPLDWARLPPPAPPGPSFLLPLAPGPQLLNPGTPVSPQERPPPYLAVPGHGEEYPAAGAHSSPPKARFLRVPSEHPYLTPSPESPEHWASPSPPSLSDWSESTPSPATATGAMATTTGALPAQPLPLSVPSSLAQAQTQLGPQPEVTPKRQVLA

For `C=C(/C(=C/C[C@H](OC(=O)c1ccncc1)c1ccc(CO)o1)c1cnc2ccccc2c1)C(C)C`, the composite z-score [1] was 1.52, the z-score [2] was 1.22 (inactive) and the z-score [3] was -1.67 (inactive). For the same compound, the z-score [4] was 0.433 (inactive), the composite z-score [5] was 0.947 and the z-score [6] was -0.358 (inactive). For the same compound, the composite z-score [7] was 0.0249, the composite z-score [8] was 0.963 and the composite z-score [9] was 1.05. For the same compound, the composite z-score [10] was 0.523.

With `CCOC(=O)C[C@H]1[C@H](OC(=O)c2ccc(-c3ccccc3)cc2)[C@@H](NC(=O)CC(C)C)c2cc(OCCCO)ccc2N1C(=O)c1ccc2ccccc2n1` the composite z-score [1] was -0.069, the z-score [2] was -1.13 (inactive) and the z-score [3] was -0.832 (inactive). For the same compound, the z-score [4] was -0.656 (inactive), the composite z-score [5] was 1.15 and the z-score [6] was -0.0583 (inactive). The composite z-score [7] was -0.145, the composite z-score [8] was 0.481 and the composite z-score [9] was 0.753. The composite z-score [10] was -0.0828.

With `COc1ccc([C@H]2OC[C@@H]3C[C@H](Cc4ccccc4)C(=O)N32)cc1` the composite z-score [1] was -0.476, the z-score [2] was 1.35 (inactive) and the z-score [3] was -2 (inactive). For the same compound, the z-score [4] was 0.861 (inactive), the composite z-score [5] was 0.449 and the z-score [6] was -0.238 (inactive). It also gave a composite z-score [7] of -0.155, a composite z-score [8] of 0.614 and a composite z-score [9] of 0.363. It also gave a composite z-score [10] of -0.0978.

With `Cc1ccc(S[C@]2(C(=O)NCc3ccccc3)CC(=O)N(C3CCCCC3)[C@@H]2c2ccc(CO)cc2I)cc1` the composite z-score [1] was 1.15, the z-score [2] was -0.727 (inactive) and the z-score [3] was -0.462 (inactive). The z-score [4] was 0.861 (inactive), the composite z-score [5] was 2.72 and the z-score [6] was -0.455 (inactive). The composite z-score [7] was -0.0948, the composite z-score [8] was 0.147 and the composite z-score [9] was 0.237. The composite z-score [10] was -0.139.

For `O=C1O[C@H](c2ccccc2)[C@H](c2ccccc2)N2[C@H]1[C@@H](C(=O)O)[C@]1(C(=O)Nc3ccc(C#CCCO)cc31)[C@H]2c1ccccc1OCCO`, the composite z-score [1] was 1.09, the z-score [2] was 0.642 (inactive) and the z-score [3] was -0.495 (inactive). The z-score [4] was 0.224 (inactive), the composite z-score [5] was 2.97 and the z-score [6] was 0.18 (inactive). It also gave a composite z-score [7] of -0.13, a composite z-score [8] of 0.55 and a composite z-score [9] of 0.116. The composite z-score [10] was -0.204.

In the case of `Cc1ccc(S[C@]2(C(=O)O)CC(=O)N(C3CCCCC3)[C@@H]2c2ccc(CO)cc2I)cc1`, the composite z-score [1] was 1.5, the z-score [2] was -0.693 (inactive) and the z-score [3] was -0.472 (inactive). For the same compound, the z-score [4] was 0.253 (inactive), the composite z-score [5] was 3.35 and the z-score [6] was 0.843 (inactive). The composite z-score [7] was 0.274, the composite z-score [8] was -0.0104 and the composite z-score [9] was 0.754. It also gave a composite z-score [10] of -0.0369.

With `COc1ccc([Si](C)(C)[C@@H]2[C@@H](CC(=O)N3Cc4ccccc4C[C@H]3CO)O[C@]3(C(=O)N(Cc4ccc(N5C(=O)c6cccc7cccc5c67)cc4)c4ccccc43)[C@H]2C)cc1` the composite z-score [1] was 1.55, the z-score [2] was -0.297 (inactive) and the z-score [3] was 0.389 (inactive). The z-score [4] was 1.39 (inactive), the composite z-score [5] was 1.74 and the z-score [6] was -0.465 (inactive). The composite z-score [7] was 0.104, the composite z-score [8] was 1.14 and the composite z-score [9] was 1.04. For the same compound, the composite z-score [10] was 0.0717.

For `O=C(NCc1ccc(F)cc1)[C@H]1C[C@H]2C(=O)NCC(=O)N2[C@H]1c1ccc(O)cc1`, the composite z-score [1] was 1.55, the z-score [2] was 1.29 (inactive) and the z-score [3] was 1.01 (inactive). For the same compound, the z-score [4] was 1.56 (inactive), the composite z-score [5] was 1.22 and the z-score [6] was 0.816 (inactive). It also gave a composite z-score [7] of 0.372, a composite z-score [8] of 1.35 and a composite z-score [9] of 0.0831. For the same compound, the composite z-score [10] was -0.334.

With `COC(=O)[C@@]1(Cc2ccc(F)cc2)[C@H]2c3cc(C(=O)N4CCCC4)n(Cc4ccc(C)c(F)c4F)c3C[C@H]2CN1C(=O)c1ccccc1` the composite z-score [1] was -1.69, the z-score [2] was 0.0074 (inactive) and the z-score [3] was -0.0098 (inactive). The z-score [4] was 0.378 (inactive), the composite z-score [5] was 0.919 and the z-score [6] was -0.477 (inactive). The composite z-score [7] was 0.136, the composite z-score [8] was -0.849 and the composite z-score [9] was -0.338. It also gave a composite z-score [10] of -0.111.

For `COC(=O)[C@@]1(Cc2ccc(F)cc2)[C@H]2c3cc(C(=O)N(C)C)n(CCc4ccc(OC)c(Br)c4)c3C[C@H]2CN1C(=O)c1ccccc1`, the composite z-score [1] was -0.0641, the z-score [2] was -0.309 (inactive) and the z-score [3] was -1.09 (inactive). For the same compound, the z-score [4] was -0.122 (inactive), the composite z-score [5] was 2.52 and the z-score [6] was -1.29 (inactive). For the same compound, the composite z-score [7] was 0.768, the composite z-score [8] was 0.716 and the composite z-score [9] was 0.346. The composite z-score [10] was 0.557.

In the case of `CCCC=C(CCC)[C@@H](NP(=O)(c1ccccc1)c1ccccc1)c1ccc(-c2ccccc2)cc1`, the composite z-score [1] was 1.54, the z-score [2] was 1.09 (inactive) and the z-score [3] was 2.34 (inactive). The z-score [4] was 1.84 (inactive), the composite z-score [5] was 3.11 and the z-score [6] was -0.932 (inactive). It also gave a composite z-score [7] of 0.123, a composite z-score [8] of 0.649 and a composite z-score [9] of 1.12. It also gave a composite z-score [10] of 0.0825.

With `COC(=O)C/C=C/C[C@]1(O)C(=O)N(C)c2ccccc21` the composite z-score [1] was 0.756, the z-score [2] was -1.73 (inactive) and the z-score [3] was -1.35 (inactive). For the same compound, the z-score [4] was -1.02 (inactive), the composite z-score [5] was 0.423 and the z-score [6] was 1.48 (inactive). It also gave a composite z-score [7] of -0.186, a composite z-score [8] of 0.739 and a composite z-score [9] of 0.434. It also gave a composite z-score [10] of -0.0805.

In the case of `COC(=O)[C@@H]1N=C(c2ccc(OCCCO)cc2)O[C@@H]1c1ccccc1`, the composite z-score [1] was -1.01, the z-score [2] was -1.16 (inactive) and the z-score [3] was -2.33 (inactive). For the same compound, the z-score [4] was -2.55 (inactive), the composite z-score [5] was 1.58 and the z-score [6] was 1.11 (inactive). For the same compound, the composite z-score [7] was -0.149, the composite z-score [8] was -0.993 and the composite z-score [9] was -1. For the same compound, the composite z-score [10] was -0.0485.

With `COC(=O)[C@@]1(Cc2ccc(OC)cc2)[C@H]2c3cc(C(=O)N4CCCC4)n(CCO)c3C[C@H]2CN1C(=O)c1ccccc1` the composite z-score [1] was 0.738, the z-score [2] was 0.663 (inactive) and the z-score [3] was 0.544 (inactive). For the same compound, the z-score [4] was -0.289 (inactive), the composite z-score [5] was 4.02 and the z-score [6] was -1.41 (inactive). It also gave a composite z-score [7] of 0.159, a composite z-score [8] of -0.0367 and a composite z-score [9] of 0.552. For the same compound, the composite z-score [10] was 0.212.
